Activity calls are given as the source filed them. Rule for the calls: active = hit-call score of the fitted dose curve at least 0.9, where 1 is the maximum; inactive = score below 0.9.
These compounds were tested on Paternally Expressed 10 (PEG10), PEG10 (gene 23089) (assay: LTEA_HepaRG_PEG10: Life Technologies and Expression Analysis (LTEA) Assay for Paternally Expressed 10 (PEG10) using HepaRG (AID 2283520;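 for AC50: PEG10 transcript by qRT-PCR normalised to ACTB GAPDH and POLR2A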)). Details: mRNA level, 48 h; actives raise or lower the signal.
Experimental: LTEA_HepaRG is a cell based, multiplexed-readout assay that uses HepaRG, a human liver cell line, with measurements taken at 48 hours after chemical dosing on a 96-well plate.LTEA_HepaRG_PEG10 is one of 102 assay component(s) measured in the LTEA HepaRG cell culture assay. It is a marker of Cell proliferation, survival, death.Data from the assay component LTEA_HepaRG_PEG10 was analyzed into 1 endpoint. This assay endpoint, LTEA_HepaRG_PEG10, was analyzed with bidirectional fitting relative to DMSO as the negative control and baseline of activity. Using a type of inducible reporter, measures of mRNA induction for gain or loss-of-signal activity can be used to understand regulation of transcription factor activity. To generalize the intended target to other relatable targets, this assay endpoint is annotated to the dna binding intended target family, where the subfamily is xenobiotic metabolism.
A total of 1060 chemcials from the ToxCast library were tested in eight-point concentration-response experiments. Cell culture and cytotoxicity assays were conducted at Thermo Fisher Scientific's Custom Services facility (Madison, WI). A single lot of human HepaRG cells (Thermo Fisher Scientific, Frederick, MD) was used for the cell culture experiments. 96-well format collagen type I coated plates of human HepaRG cells were prepared using established methods. Briefly, cryopreserved HepaRG cells were thawed, plated at a density of approximately 100,000 cells/well in HepaRG Thaw, Plate, and General Purpose media (HPRG770, Thermo Fisher Scientific), and incubated for 48 hours. 0.5% DMSO was selected as vehicle control to balance the requisite need of DMSO in HepaRG cultures to maintain differentiation (for example, baseline metabolism, proportions of hepatocytes vs. cholangiocytes), while enabling further hepatic receptor pathway activation (for example, PXR and CAR) in response to chemical exposure. 48 hours after plating, the culture medium was replaced with HepaRG Serum-Free Incudtion Media. Cells were exposed to each test chemical in duplicate and maintained in CO2 incubators for another 48 hours. Chemical plates were thawed to room temperature and 200x concentrations of treatment groups were prepared. 8-point conentration-reponse curves were made with the highest exposure at 100 uM, followed by half-log dilutions, all in 0.5% DMSO. Each test plate contained variouse controls, induction positive controls (1mM phenobarbital), cytotoxicity positive controls ([…] aflatoxin B1), vehicle controls (0.5% DMSO), and total lysis controls (0.5% DMSO). Cell morphology images were taken using an Essen IncuCyte FLR automated microscope, with six 96-well plates imaged in about 24 minutes. Images were captured and exported and JPEG files. Spent culture media was transfered to black-well plates for the LDH assay, and remaining media was sorted at -80 C for later use. Cells were treated with RLT buffer and frozen until shipped for gene expression analysis. Total RNA was isolated from the cell suspension in 75 uL of Buffer RLT (Qiagen, Germantown, MD 20874) by Quintiles/Expression Analysis (Durham, NC) using a custom isolation procedure. Total RNA from each plate well was transferred to a preamplification plate. Fluidigm's 96.96 Dynamic ArrayTM (Fluidigm, Amsterdam, the Netherlands) technology was used for gene expression analyses by quantitative reverse transcription polymerase chain reaction (qRT-PCR, performed by Quintiles/Expression Analysis, Durham, NC)89. Standard TaqManTM Assays (Applied Biosystems/ThermoFisher Scientific, Foster City, CA) were used to assess the expression of 93 genes selected based on their selectivity and sensitivity to important hepatic receptors known to be modulated by environmental chemicals; importance in human hepatocyte functionality; and hepatotoxicity. […]

Row | Compound | outcome | AC50
1 | CC1(C)C(=O)N(Br)C(=O)N1Br | inactive | –
2 | CCN(C(=O)c1cc(C)cc(OC[C@H](C)Nc2ccncc2)c1)C(C)C | inactive | –
3 | Cn1c(=O)c2c(ncn2C)n(C)c1=O | inactive | –
4 | CCCC(=O)OCC | inactive | –
5 | CN(C)c1ccc(N=NS(=O)(=O)O)cc1 | inactive | –
6 | CNS(=O)(=O)c1cc(C(=O)N2CCC(CCN3C4CCC3CC(n3c(C)nc5ccccc53)C4)(c3cccc(F)c3)CC2)c(Cl)cc1F (stereo not given) | – | 13.3 µM (active)
7 | COCCOc1cc2cc(C(=O)NC3CCN(C(C)C)CC3)n(CC(=O)Nc3ccc(Cl)cn3)c2cn1 | – | 45 µM (active)
8 | C=CC(=C)CCC=C(C)C | inactive | –
9 | O=C(O)CC(O)C(=O)O (stereo not given) | inactive | –
10 | CCCCC(CC)COC(=O)c1ccc(C(=O)OCC(CC)CCCC)cc1 (stereo not given) | inactive | –
11 | C[C@](N)(Cc1ccc(O)c(O)c1)C(=O)O | inactive | –
12 | CCCCCCc1ccc(O)cc1O | inactive | –
13 | CCCCC(CC)COC(=O)CCCCCCCCC(=O)OCC(CC)CCCC (stereo not given) | inactive | –
14 | CCOc1cccc(-n2cc(C(=O)N3CCN(c4cc(C(=O)O)c5ccccc5c4)CC3)nc2-c2ccc(C)cc2)c1 | – | 33.2 µM (active)
15 | Cc1ccc(N)cc1O | inactive | –
16 | CC(=O)OCCC(C)C | inactive | –
17 | CCCCCCCCO | inactive | –
18 | CC(C)=CCCC(C)=CC=O | inactive | –
19 | COc1ccc(-n2nc(C(F)F)cc2-c2ccc(S(C)=O)cc2)cc1 (stereo not given) | inactive | –
20 | Cc1c(-c2cccnc2)c2ccccc2n1CCCCC(=O)O | inactive | –

Row | Compound | outcome | AC50
21 | Cc1ccc(S(=O)(=O)O)cc1C | inactive | –
22 | O=C1CCCCCN1 | inactive | –
23 | CCCCCCCCCCCCc1ccccc1 | inactive | –
24 | CC[C@H]1CC[C@H](NCc2cc3c(cc2OC)[C@H]2C[C@H]2C(=O)N3C)[C@H](c2ccccc2)N1 | inactive | –
25 | CC(C)CCCCCCOC(=O)c1ccc(C(=O)OCCCCCCC(C)C)c(C(=O)OCCCCCCC(C)C)c1 | inactive | –
26 | Nc1nc2ncc(CNc3ccc(C(=O)N[C@@H](CCC(=O)O)C(=O)O)cc3)nc2c(=O)[nH]1 | inactive | –
27 | On1ccccc1=S | inactive | –
28 | CC[C@H](C)C(=O)O[C@H]1C[C@@H](C)C=C2C=C[C@H](C)[C@H](CC[C@@H]3C[C@@H](O)CC(=O)O3)[C@H]21 | inactive | –
29 | O=c1n(CC2CO2)c(=O)n(CC2CO2)c(=O)n1CC1CO1 (stereo not given) | inactive | –
30 | CCOC(=O)COc1ccc2c(c1)CC(NCC(O)c1cccc(Cl)c1)CC2 (stereo not given) | inactive | –
31 | CCCCCCCCCCCCCCCO | inactive | –
32 | CC[C@H]1OC(=O)[C@H](C)[C@@H](O[C@H]2C[C@@](C)(OC)[C@@H](O)[C@H](C)O2)[C@H](C)[C@@H](O[C@@H]2O[C@H](C)C[C@H](N(C)C)[C@H]2O)[C@](C)(O)C[C@@H](C)C(=O)[C@H](C)[C@@H](O)[C@]1(C)O | inactive | –
33 | CNCc1ccc(NC(=O)c2c[nH]c3c2C(=O)CCC3)cc1 | inactive | –
34 | O=c1[nH]c2ccc(S(=O)CCN3CCC(Cc4ccc(F)cc4)CC3)cc2o1 (stereo not given) | – | 50 µM (active)
35 | Cc1ccc(C)c(O)c1 | inactive | –
36 | CCOCCOCCOCCO | inactive | –
37 | Nc1cccc(N)c1 | inactive | –
38 | CC(C)CCO | inactive | –
39 | CC(C)=CCC/C(C)=C/CO | inactive | –
40 | CCOC(=O)CC(CC(=O)OCC)(OC(C)=O)C(=O)OCC | inactive | –

From PubChem BioAssay (EPA / NIEHS)
